Reference: PubChem BioAssay
Activity calls are given as the source filed them.

Experiments:
[1] = small molecules captured by biotinylated probe aFSTL3 – biochemical, small-molecule microarray, fluorescence 635/667, stem cell growth factor project, primary screen (AID 1064); conditions: higher = more signal;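 also: measures binding of the biotinylated anti-FSTL3 antibody to printed compounds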
[2] = binders from COS7 lysate, DM2A8 probe, primary screen, torsin A project, cell lysate, small-molecule microarray, fluorescence 635/667 (AID 1065); conditions: higher = more signal, COS7 lysate expressing mutant human TOR1A
[3] = small molecules captured by biotinylated probe aFGF2 – biochemical, small-molecule microarray, fluorescence 635/667, stem cell growth factor project, primary screen (AID 1067); conditions: higher = more signal;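 also: measures binding of biotinylated aFGF2 protein to printed compounds on slides; z-score merges feature fluorescence and signal-to-noise across triplicate slides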
[4] = small molecules captured by biotinylated probe aFGF10 – biochemical, small-molecule microarray, fluorescence 635/667, stem cell growth factor project, primary screen (AID 1071); conditions: higher = more signal;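 also: score merges 667 nm spot intensity and signal to noise from triplicate slides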
[5] = biological target: Neurogenic locus notch homolog protein 2 (Homo sapiens) (UniProt Q04721); experiment: small molecules binding Notch2 protein – biochemical, small-molecule microarray, 635 nm fluorescence, stem cell growth factors, primary screen (AID 1073); conditions: higher = more signal
[6] = biological target: Pro-neuregulin-1, membrane-bound isoform (Homo sapiens) (UniProt Q02297); experiment: small molecules binding neuregulin-1 protein – biochemical, small-molecule microarray, fluorescence 635/667, psychiatric disease protein project, primary screen (AID 1075); conditions: NRG1 binding, 635 nm fluorescence, higher = more signal;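 also: score combines 667 nm spot fluorescence with signal to noise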
[7] = tested on: Neuregulin-1 EGF-like domain; experiment: small molecules binding NRG1 EGF domain – biochemical, small-molecule microarray, 635 nm fluorescence, primary screen (AID 1081); conditions: higher = more signal;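 also: binding of the protein to compounds printed on small-molecule microarray slides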
[8] = FRG1 expression reporter modulators in myotubes – cell-based, C2C12 myotubes, firefly/Renilla luciferase, luminescence, FRG1 inhibition for FSHD, primary screen (AID 1084); conditions: FRG1 promoter luciferase, higher = more signal, called active from +8 up or from −8 down
[9] = small molecules captured by biotinylated probe aFST – biochemical, small-molecule microarray, fluorescence 635/667, stem cell growth factor project, primary screen (AID 1086); conditions: higher = more signal;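 also: score merges 667 nm fluorescence with signal-to-noise of each printed compound spot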
[10] = binders of probe aHhip on microarray, primary screen, stem cell growth factor project, biochemical, small-molecule microarray, fluorescence 635/667 (AID 1087); conditions: higher = more signal;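 also: score merges spot fluorescence at 667nm with spot signal to noise ratio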

Sequence of Neurogenic locus notch homolog protein 2 (Homo sapiens) (Q04721 whole entry, looked up, canonical isoform): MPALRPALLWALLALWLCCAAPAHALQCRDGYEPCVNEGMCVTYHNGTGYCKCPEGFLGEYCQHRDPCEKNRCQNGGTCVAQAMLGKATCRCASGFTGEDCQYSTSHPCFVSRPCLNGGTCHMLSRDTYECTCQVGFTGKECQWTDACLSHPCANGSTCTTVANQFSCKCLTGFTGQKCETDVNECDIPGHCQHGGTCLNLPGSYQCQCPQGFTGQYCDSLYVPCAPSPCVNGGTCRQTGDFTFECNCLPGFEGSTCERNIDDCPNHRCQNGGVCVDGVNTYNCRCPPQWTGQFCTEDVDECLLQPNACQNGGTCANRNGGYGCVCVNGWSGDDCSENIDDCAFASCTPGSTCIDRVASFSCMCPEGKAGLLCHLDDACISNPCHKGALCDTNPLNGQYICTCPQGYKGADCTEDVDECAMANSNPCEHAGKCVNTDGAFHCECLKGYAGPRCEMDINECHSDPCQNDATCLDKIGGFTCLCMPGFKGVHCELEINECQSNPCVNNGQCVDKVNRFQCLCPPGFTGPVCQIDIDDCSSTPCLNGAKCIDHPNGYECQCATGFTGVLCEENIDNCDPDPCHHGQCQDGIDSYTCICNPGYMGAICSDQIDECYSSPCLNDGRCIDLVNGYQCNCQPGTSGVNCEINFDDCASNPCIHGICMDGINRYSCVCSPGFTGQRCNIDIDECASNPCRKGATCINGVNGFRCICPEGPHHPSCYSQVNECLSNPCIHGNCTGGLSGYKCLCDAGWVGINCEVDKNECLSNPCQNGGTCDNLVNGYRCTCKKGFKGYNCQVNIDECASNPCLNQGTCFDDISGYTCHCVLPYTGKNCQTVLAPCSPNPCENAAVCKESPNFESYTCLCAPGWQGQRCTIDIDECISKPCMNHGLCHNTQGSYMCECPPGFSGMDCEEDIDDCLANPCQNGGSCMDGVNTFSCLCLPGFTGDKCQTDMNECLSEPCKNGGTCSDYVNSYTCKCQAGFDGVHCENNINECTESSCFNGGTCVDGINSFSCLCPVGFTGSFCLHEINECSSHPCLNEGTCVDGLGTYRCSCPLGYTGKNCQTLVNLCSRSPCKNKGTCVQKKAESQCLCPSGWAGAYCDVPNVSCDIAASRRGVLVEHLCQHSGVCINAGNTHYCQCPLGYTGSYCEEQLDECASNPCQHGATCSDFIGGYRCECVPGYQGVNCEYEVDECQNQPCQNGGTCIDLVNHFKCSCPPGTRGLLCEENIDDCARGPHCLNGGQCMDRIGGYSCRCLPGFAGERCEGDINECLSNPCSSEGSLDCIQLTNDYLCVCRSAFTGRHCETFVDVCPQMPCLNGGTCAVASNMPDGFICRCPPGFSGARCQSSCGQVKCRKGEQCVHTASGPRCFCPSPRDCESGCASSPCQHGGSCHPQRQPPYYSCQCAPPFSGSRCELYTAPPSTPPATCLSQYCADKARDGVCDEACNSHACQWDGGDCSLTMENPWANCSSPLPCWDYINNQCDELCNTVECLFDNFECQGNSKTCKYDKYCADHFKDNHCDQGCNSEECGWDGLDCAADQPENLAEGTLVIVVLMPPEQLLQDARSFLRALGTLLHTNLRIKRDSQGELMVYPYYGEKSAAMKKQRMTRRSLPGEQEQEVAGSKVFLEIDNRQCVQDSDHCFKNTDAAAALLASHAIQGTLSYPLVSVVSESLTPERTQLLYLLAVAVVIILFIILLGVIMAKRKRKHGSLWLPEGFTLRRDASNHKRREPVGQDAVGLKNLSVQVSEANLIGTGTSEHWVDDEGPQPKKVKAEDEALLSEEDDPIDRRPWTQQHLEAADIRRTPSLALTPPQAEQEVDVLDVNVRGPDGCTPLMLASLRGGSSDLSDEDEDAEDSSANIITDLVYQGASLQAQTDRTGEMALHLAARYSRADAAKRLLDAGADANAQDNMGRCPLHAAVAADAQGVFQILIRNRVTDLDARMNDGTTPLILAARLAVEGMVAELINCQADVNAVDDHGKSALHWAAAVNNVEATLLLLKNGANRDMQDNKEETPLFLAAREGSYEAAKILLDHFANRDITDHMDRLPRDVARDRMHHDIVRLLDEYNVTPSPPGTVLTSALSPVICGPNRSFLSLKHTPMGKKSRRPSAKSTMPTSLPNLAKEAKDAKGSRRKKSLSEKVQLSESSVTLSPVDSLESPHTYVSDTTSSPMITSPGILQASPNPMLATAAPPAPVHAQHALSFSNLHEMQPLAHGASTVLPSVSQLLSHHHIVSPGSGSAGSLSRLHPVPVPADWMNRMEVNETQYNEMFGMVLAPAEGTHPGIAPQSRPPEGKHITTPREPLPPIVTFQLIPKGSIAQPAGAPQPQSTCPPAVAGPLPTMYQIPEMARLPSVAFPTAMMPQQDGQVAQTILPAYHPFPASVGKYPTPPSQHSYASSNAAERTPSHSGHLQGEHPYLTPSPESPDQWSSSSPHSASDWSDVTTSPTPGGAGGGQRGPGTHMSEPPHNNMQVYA
Sequence of Pro-neuregulin-1, membrane-bound isoform (Homo sapiens) (Q02297 whole entry, looked up, the tested form may be a part, canonical isoform): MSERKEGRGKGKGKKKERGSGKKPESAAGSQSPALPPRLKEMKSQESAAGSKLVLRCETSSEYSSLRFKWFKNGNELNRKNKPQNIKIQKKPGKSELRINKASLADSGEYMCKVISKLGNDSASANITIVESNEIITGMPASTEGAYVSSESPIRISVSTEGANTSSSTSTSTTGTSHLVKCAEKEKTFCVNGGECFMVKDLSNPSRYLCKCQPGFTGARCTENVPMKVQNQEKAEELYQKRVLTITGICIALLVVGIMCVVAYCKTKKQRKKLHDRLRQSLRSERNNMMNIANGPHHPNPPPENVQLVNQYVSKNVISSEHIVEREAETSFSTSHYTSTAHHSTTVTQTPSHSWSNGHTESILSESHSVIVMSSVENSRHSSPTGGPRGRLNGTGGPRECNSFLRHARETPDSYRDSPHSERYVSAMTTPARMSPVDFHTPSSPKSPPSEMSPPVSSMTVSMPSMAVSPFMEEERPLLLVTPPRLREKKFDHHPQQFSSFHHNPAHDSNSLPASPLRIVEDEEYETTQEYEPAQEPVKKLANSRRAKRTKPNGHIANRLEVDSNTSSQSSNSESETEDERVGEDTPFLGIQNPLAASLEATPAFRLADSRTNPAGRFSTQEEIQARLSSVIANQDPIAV

| Structure (SMILES) | composite z-score [1] | composite z-score [2] | composite z-score [3] | composite z-score [4] | composite z-score [5] | composite z-score [6] | composite z-score [7] | z-score [8] | composite z-score [9] | composite z-score [10] |
| --- | --- | --- | --- | --- | --- | --- | --- | --- | --- | --- |
| CC[C@H]1C2=C3C(CC[C@H]4C(OCc5ccc(F)cc5C(F)(F)F)OC[C@](C)([C@@H]34)N(C(=O)OC(C)(C)C)C2)C(COC(C)=O)C1COC(C)=O (stereo not given in full) | -0.187 | -0.25 | 0.0311 | 0.54 | 1.54 | 1 | 1.2 | 1.48 (inactive) | 1.43 | 0.104 |
| COc1cc(Cc2cc3c(c(CCc4ccccc4)n2)[Si](C(C)C)(C(C)C)O[C@H]3c2ccccc2)cc(OC)c1OC | 0.962 | -0.133 | -0.0454 | 0.169 | -0.285 | -0.499 | -0.44 | -0.149 (inactive) | -0.273 | -0.0102 |
| [N-]=[N+]=NCc1ccccc1[C@H]1OC(c2ccc(OCCCO)cc2)=N[C@@]1(CCS(=O)(=O)c1ccccc1)C(=O)O | 0.0191 | 0.401 | -0.0087 | 0.135 | 1.21 | 1.01 | 0.19 | 6.44 (inactive) | 0.785 | 0.0881 |
| COc1ccc(CCNC(=O)[C@@H]2c3ccccc3C(=O)N(C(C)C)[C@H]2c2ccc(CO)cc2)cc1 | 1.42 | -0.489 | -0.142 | -0.92 | -1.48 | 0.0203 | 0.209 | -1.15 (inactive) | -0.36 | -0.379 |
| CCCCCCc1nc(-c2ccc(OC)nc2)c(C)c2c1[Si](C(C)C)(C(C)C)OC2 | -0.314 | -0.0637 | -0.0502 | -0.234 | 0.0716 | -0.64 | -0.59 | 0.329 (inactive) | 0.0446 | -0.0994 |
| O=C(N1CCOCC1)[C@]1(CCS(=O)(=O)c2ccccc2)N=C(c2ccc(OCCCO)cc2)O[C@@H]1c1ccccc1 | 0.217 | 2.19 | -0.0667 | 0.479 | 1.22 | 1.94 | 1.3 | -1.49 (inactive) | 1.31 | -0.0994 |
| CCCCC(=C=CC[C@H](O)c1cccc(OCCO)c1)C[C@H](O)c1cc(Cl)cc(Cl)c1O | -0.288 | -0.027 | -0.0376 | 0.526 | -0.107 | 0.665 | 0.616 | -1.64 (inactive) | 0.137 | -0.197 |
| C=C[C@H](OC)[C@@H](O)c1ccc(OC)c(O)c1 | 0.694 | -1.02 | -0.137 | -0.248 | -1.34 | -0.967 | -0.673 | 0.0137 (inactive) | -1 | 0.107 |
